# In PubChem BioAssay (Tox21):
# Values without a mark were called inactive. Active and inactive are the calls of the source. Calls come from the whole dose curve; as a rule, active = well fitted curve in the direction sought with a large enough effect in the repeat runs; inconclusive = weak or mixed curves; inactive = flat fitted curve, though single readings scatter. Positions of bridges follow the written chain, without caps; N, C: chain ends. Non-standard residues stand in square brackets, D forms with d. Residues, ends and D or L forms follow the SMILES beside them. ξ: configuration not given here. *: point of attachment. d(aThr) = C[C@@H](O)[C@@H](N)C(=O)O; ξThr(3R) = C[C@@H](O)C(N)C(=O)O; X3 = CC[C@@H](C)CCCCC(=O)*; dDab = NCC[C@@H](N)C(=O)O
# Experiment: qHTS assay to test for compound auto fluorescence at 590 nm (red) in HEK293 cells (AID 720679)
# Settings: red autofluorescence 540/590 nm; series mostly up to 46 µM; fluorescence, % of fluorescent control: at the top concentration
# Outline: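 Using HEK293 cells at 2,000 per well, the screen added 23 nL of each compound after cell attachment and incubated overnight (37C, 5% CO2). The plate reader then captured red-label fluorescence, Ex/Em 540/590nm.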
# % is set by controls: 0 for no effect and ±100 for the full control effect.
SMILES,"fluorescence, % of fluorescent control",Potency
CSc1nc2cc(Oc3cccc(Cl)c3Cl)c(Cl)cc2[nH]1,0.0804%,
Cc1ccc(S(=O)(=O)NC(=O)N[C@@H](C)Cc2ccccc2)cc1,0.0432%,
CC[C@@H](C)CCCCC(=O)N[C@H](CCN)C(=O)N[C@@H](C(=O)N[C@H](CCN)C(=O)N[C@@H]1CCNC(=O)C([C@@H](C)O)NC(=O)[C@@H](CCN)NC(=O)[C@@H](CCN)NC(=O)[C@@H](CC(C)C)NC(=O)[C@@H](Cc2ccccc2)NC(=O)[C@@H](CCN)NC1=O)[C@@H](C)O (stereo partly drawn) (X3-[dDab][d(aThr)][dDab][dDab][dDab][dF][dL][dDab][dDab][ξThr(3R)]; lactam 4-C),-0.172%,
COC(=O)C1=C(C)NC(C)=C(C(=O)O[C@H]2CCN(Cc3ccccc3)C2)[C@H]1c1cccc([N+](=O)[O-])c1,-0.161%,
CCCCCCCCCCCCCCCCOCCOCCOCCOCCOCCOCCOCCOCCOCCOCCOCCOCCOCCOCCOCCOCCOCCOCCOCCOCCO,-0.0337%,
CCC(=O)O[C@@H]1CC(=O)O[C@H](C)C/C=C/C=C/[C@H](O)[C@H](C)C[C@H](CC=O)[C@H](O[C@@H]2O[C@H](C)[C@@H](O[C@H]3C[C@@](C)(O)[C@@H](OC(=O)CC)[C@H](C)O3)[C@H](N(C)C)[C@H]2O)[C@H]1OC,-1.36% [at 18.6 µM],
O=C(Nc1ccc(/C=C/c2ccc(NC(=O)c3cc(S(=O)(=O)O)c4cccnc4c3O)cc2S(=O)(=O)O)c(S(=O)(=O)O)c1)c1cc(S(=O)(=O)O)c2cccnc2c1O,-0.0284%,
C[C@]12C=CC(=O)N[C@@H]1CC[C@@H]1[C@@H]2CC[C@]2(C)[C@@H](C(=O)Nc3cc(C(F)(F)F)ccc3C(F)(F)F)CC[C@@H]12,0.234%,
NC(N)=NCC1COc2ccccc2O1 (configuration not stated),-0.197%,
CC[C@]1(O)CC2CN(CCc3c([nH]c4ccccc34)[C@@](C(=O)OC)(c3cc4c(cc3OC)N(C)[C@H]3[C@@](O)(C(N)=O)[C@H](O)[C@]5(CC)C=CCN6CC[C@]43[C@@H]65)C2)C1 (some centres not stated),-0.0155%,
NC(=O)C[C@@H](N)C(=O)O,0.787%,
CN=C(NC)NCc1ccccc1,-0.728%,
CC(C)NCC(O)COc1ccccc1-n1cccc1 (configuration not stated),-0.174%,
CN(CCO)CC(O)Cn1cnc2c1c(=O)n(C)c(=O)n2C (configuration not stated) (tested in a mixture with another compound),0.112%,
COc1ccccc1N1CCN(CCCC(=O)c2ccc(F)cc2)CC1,-0.325%,
CN[C@@H]1[C@@H](O)[C@@H](O[C@@H]2[C@@H](O)[C@H](OC3OC(CN)=CCC3N)[C@@H](N)C[C@H]2N)OC[C@]1(C)O (some centres not stated),0.2% [at 18.6 µM],
c1ccc2cc(C3=NCCN3)ccc2c1,0.0958%,
O=C(OC[C@H]1O[C@](O)(COC(=O)c2cccnc2)[C@@H](OC(=O)c2cccnc2)[C@@H]1OC(=O)c1cccnc1)c1cccnc1,0.521%,
CCC(=O)OCC(=O)[C@@]1(OC(=O)CC)[C@@H](C)C[C@H]2[C@@H]3CCC4=CC(=O)C=C[C@]4(C)[C@@]3(F)[C@@H](O)C[C@@]21C,0.484%,

SMILES,"fluorescence, % of fluorescent control",Potency
Cc1cc(O)c2c(c1)O[C@@]1(C)CC[C@H]3C(C)(C)CCCC34CO[C@@H]2[C@H]41 (some centres not stated),-0.0572%,
C#C[C@]1(O)CC[C@H]2[C@@H]3CCC4=C(CCC(=O)C4)[C@H]3CC[C@@]21C,-0.0757% [at 18.6 µM],
OCC(S)CS (configuration not stated),-0.231%,
CCCCCc1ccc(C)cc1O,0.012%,
NCCC(=O)[N-][C@@H](Cc1cnc[nH]1)C(=O)O.[Zn],-0.0147%,
O=C(O)c1cc(N=Nc2ccc(O)c(C(=O)O)c2)ccc1O,0.0087%,
CCC[C@@H]1C[C@@H](C(=O)N[C@@H]([C@H]2O[C@H](SC)[C@H](O)[C@@H](O)[C@H]2O)[C@H](C)Cl)N(C)C1,0.0756%,
CC(C)N=c1cc2n(-c3ccc(Cl)cc3)c3ccccc3nc-2cc1Nc1ccc(Cl)cc1,0.0261% [at 18.6 µM],
C[C@@H]1CCC2[C@@H](C)[C@@H](O)O[C@@H]3O[C@@]4(C)CC[C@@H]1[C@@]23OO4 (some centres not stated),-0.927%,
CC(=O)N[C@@H](C=O)[C@@H](O)[C@H](O)[C@H](O)CO,0.132%,
CCOC(=O)C1=C(COCCN)NC(C)=C(C(=O)OC)C1c1ccccc1Cl (configuration not stated),,inactive
CCOC(=O)[C@@H](N)CS,0.201%,
CC[C@@H]1/C=C(\C)C[C@H](C)C[C@H](OC)[C@H]2O[C@@](O)(C(=O)C(=O)N3CCCC[C@H]3C(=O)O[C@H](/C(C)=C/[C@@H]3CC[C@@H](Cl)[C@H](OC)C3)[C@H](C)[C@@H](O)CC1=O)[C@H](C)C[C@@H]2OC,-0.0053%,
CCCCCCCCCCCCCCCC(=O)O[C@@H]1CC(C)=C(/C=C/C(C)=C/C=C/C(C)=C/C=C/C=C(C)/C=C/C=C(C)/C=C/C2=C(C)C[C@@H](OC(=O)CCCCCCCCCCCCCCC)CC2(C)C)C(C)(C)C1,0.0231%,
CCCCCCC(=O)O[C@H]1CC[C@H]2[C@@H]3CCc4cc(O)ccc4[C@H]3CC[C@]12C,-0.159%,
CN=C1C=CC(=C(c2ccc(N(C)C)cc2)c2ccc(N(C)C)cc2)C=C1,0.734%,
CCCC1([C@H](O)C/C=C/[C@H]2[C@H](O)CC(=O)[C@@H]2CCCCCCC(=O)OC)CCC1,-0.249%,
C=C1C(=C/C=C2\CCC[C@]3(C)[C@@H]([C@H](C)/C=C/[C@H](C)C(C)C)CC[C@@H]23)C[C@@H](O)C[C@@H]1O,-0.428%,
